Source: ChEMBL document CHEMBL4513216, “Probing the Open Global Health Chemical Diversity Library for Multistage-Active Starting Points for Next-Generation Antimalarials” (ACS Infect Dis, 2020)
Among all 68,000 compounds or so, about 2,700 (4%) showed an effect of 50% or more. This excerpt belongs to a sample that is enriched for strong results.

tested on: Plasmodium berghei; assay: Screen against P. berghei liver stage (PbLuc), transformed with Luciferase, at 2uM; type: functional, HepG2; conditions: tested at 2 uM

| Compound | INHIBITION |
| --- | --- |
| COCCN1CCC(CNC(=O)C2(c3ccc(F)cc3)CCC2)CC1 | 66.2% |
| O=C1C[C@H]2[C@@H](CCN2C(=O)c2cscn2)N1Cc1cccnc1 | -12.98% |
| c1ccc(N2CCCC3(CCN(Cc4ccsc4)C3)C2)nc1 (stereo not drawn) | 33.14% |
| O=C(CCn1ccc2cc(Br)ccc21)NCc1ccc(C(=O)O)cc1 | -4.69% |
| CC(c1ccco1)N(C(=O)NCc1ccon1)C1CC1 (stereo not drawn) | 1.88% |
| Cc1ccc(CN2CCc3ncnc(-c4ccc(F)cc4)c3CC2)o1 | -23.71% |
| Cc1ccc(S(=O)(=O)NCCNC(=O)c2cncnc2C)cc1 | 55.25% |
| Cc1noc(C)c1S(=O)(=O)NC(=O)COc1cccc(C(C)C)c1 | 42.99% |
| CCN(CC1CCCO1)C(=O)Nc1ccc(F)cc1OC (stereo not drawn) | 22.1% |
| Fc1cnc(N2C[C@H]3CCC[C@@]3(COc3ccccn3)C2)nc1 | -27.16% |
| Cn1c(CN2CCC(OCc3cccnc3)CC2)cc2ccccc21 | 29.36% |
| CCc1cc(C(=O)N2Cc3ccccc3OC3(CCOCC3)C2)on1 | 14.05% |
| O=C(NC1CCCCC1)NC1CCCc2c1cnn2CCO (stereo not drawn) | -39.36% |
| CC(C)=CCC/C(C)=C/CN1CCN(C)C2(CCNC(=O)CC2)C1 (stereo not drawn) | 43.94% |
| Cc1cnn(CC2CCCN2C(=O)c2ccccc2-n2cnnn2)c1 (stereo not drawn) | 21.39% |
| COCCN(CCOC)c1ncc(C#N)cc1Cl | 1.42% |
| Cc1oncc1C(=O)NCC(c1ccccc1Cl)N1CCOCC1 (stereo not drawn) | 8.6% |
| CN(C)CCN1CCCC12CCN(Cc1nccn1C)CC2 | 37.75% |
| Cc1ccccc1[C@@H]1CN(Cc2nc3ncccn3n2)C[C@H]1C(=O)O | -18.59% |
| CC(c1ccc(F)c(F)c1)N1CCN(Cc2nccn2C)CC1 (stereo not drawn) | 62.13% |
| COCc1cccc(C(=O)N2CCCN(C(=O)OCC(C)C)CC2)c1 | 29.19% |
| CCc1nccn1-c1cncc(C2CCCN2Cc2cccnc2)n1 (stereo not drawn) | 18.91% |
| Cc1ccc(CNC(=O)CCNS(C)(=O)=O)cc1 | 13.36% |
| CN(CC(=O)NCCC#N)C(c1ccccc1)c1ccc(F)cc1 (stereo not drawn) | 13.11% |
| CC(C)c1ccc(-n2cc(O)c(C(=O)O)n2)cc1 | 23.16% |
| CC(Cn1cc(Br)cn1)C(=O)Nc1ccc(Br)cn1 (stereo not drawn) | -84.37% |

| Compound | INHIBITION |
| --- | --- |
| CCc1ncc2c(n1)CN(Cc1nnc(CC)o1)CC2 | 9.18% |
| CCN(CC)[C@@H]1CN(S(=O)(=O)c2cn(C)cn2)[C@@H]2CCCO[C@H]12 | 20.21% |
| CCc1ccc(CN(C)C(=O)c2cnc3c(c2)nc(N)n3CC)nc1 | 17.5% |
| Cc1nnc(CN(C)Cc2ccc(C(=O)Nc3sccc3C#N)cc2)o1 | 33.9% |
| CC(C)c1nc(C(=O)N2C[C@H](C(C)C)[C@@H](N)C2)cs1 | 58.69% |
| OCCOCc1n[nH]c2c1CN(Cc1cccs1)C2 | 52.74% |
| Cn1cc(CN2C[C@@H]3COC[C@]3(CNC(=O)c3ccccc3)C2)cn1 | 23.43% |
| Cc1nc(-c2cc(C(=O)NCCN3CCOCC3)c3ccccn23)cs1 | -40.36% |
| CCCc1cc(C(=O)N2CCC3(CC2)CN(CCN(C)C)C(=O)O3)no1 | 28.73% |
| OC(CNCc1nnc2ccccn12)c1ccc2c(c1)OCO2 (stereo not drawn) | 31.54% |
| CN(Cc1cccnc1)C(=O)NC1CCN(Cc2ccccn2)CC1 | -37.28% |
| Cc1cc(NCc2cc3n(n2)CCCN(C(=O)C2CCC2)C3)ncn1 | 19.13% |
| Cc1ccc2c(c1)SCC(=O)N2CC(=O)N1CCC[C@H]1c1nc(C)no1 | 22% |
| Cc1cnn(CC2CCCN2C(=O)c2ccccc2-n2cccn2)c1 (stereo not drawn) | 76.38% |
| O=C(c1cccc(F)c1)N1CC[C@H]2[C@H]1CCN2CC1CCOCC1 | 13.04% |
| COc1c(CNCCNC(=O)c2ccccc2F)c(C)nn1C | 67.69% |
| CCc1nnc(C(C)N2CCN(CCC(C)(C)C)CC2)o1 (stereo not drawn) | 38.97% |
| COc1ccc(C(=O)N2CCOCC2c2[nH]ncc2C)cc1F (stereo not drawn) | -53.71% |
| Nc1ncnc2nc(C3CCN(C(=O)Cc4ccccc4)C3)ccc12 (stereo not drawn) | -7.22% |
| Cc1cc(CN2CCc3nc(-c4ccncc4)nc(O)c3CC2)c(C)s1 | 17.72% |
| CC(NC(=O)c1cccc(CCC(C)(C)O)c1)c1nnc(N)s1 (stereo not drawn) | 18.84% |
| CN1CCc2ccc(NCc3cccs3)cc2C1=O | 50.59% |
| O=C1CC2(CCSC2)C(=O)N1Cc1coc(-c2ccc(F)cc2)n1 (stereo not drawn) | -12.34% |
| Cc1nc(CN2CCCN(C(=O)c3c(C)noc3C)CC2)cs1 | 3.38% |
| CSc1ncccc1C(=O)NCCC(O)c1ccco1 (stereo not drawn) | 14.45% |
| c1coc(CN2CCO[C@@]3(CCC[C@@H]3COCc3nccs3)C2)c1 | 54.25% |

| Compound | INHIBITION |
| --- | --- |
| CCc1cc(CN2C[C@@H]3CC[C@H]2CN(C2Cc4ccccc4C2)C3)on1 | 36.79% |
| COc1c(CNCc2ccc(C(=O)N3CCCC3)cc2)c(C)nn1C | -36.39% |
| COCCN1CCN(Cc2cccc(C(=O)N(C)C)c2)CC1 | 21.83% |
| CC(C)(C)CC(=O)N[C@@H]1CO[C@H](CNC(=O)c2ccncc2)[C@H]1O | 17.9% |
| CCN(Cc1cnn(CC)c1)C(=O)CN1C(=O)CCc2ccccc21 | 21% |
| Cc1cc(NS(=O)(=O)c2ccc(Cl)s2)ccc1-n1cccc1C(=O)O | 31.15% |
| Cc1noc(C)c1CN1CC2(CCN(C(=O)c3c[nH]cn3)C2)CC1=O (stereo not drawn) | 47.35% |
| Cc1ocnc1C(=O)N(C)[C@@H]1CC[C@@H](n2ccnc2C)[C@@H]1O | -12.75% |
| CN1CC(=O)N(c2cccc(F)c2)CC12CCN(CCO)C2 (stereo not drawn) | -15.88% |
| Cc1sc2nc(CCN)nc(N3CCS(=O)(=O)CC3)c2c1C | 60.04% |
| C[C@]1(O)CCN(Cc2ncccc2F)C[C@@H]1Oc1cccc(F)c1 | 14.47% |
| COc1ccc(CCNCc2c(C)nn(C)c2N(C)C)cc1OC | 7.74% |
| Cc1nc(NCCSc2nnc(C)s2)c2cccnc2n1 | 21% |
| CN(C)C(=O)n1c(C(=O)NC(C)(C)CO)cc2c1c1ccccc1n2C | 50.35% |
| Cc1ccc2c(ccn2CCC(=O)O)c1 | -7.01% |
| COc1ccc(C[C@H]2CN(C(=O)c3ccn(C)n3)CC[C@H]2OC)cc1 | 15.57% |
| CCOCCN1CCN(Cc2coc(-c3cccc(F)c3)n2)CC1 | 62.13% |
| O=C(Cc1ccncc1)N(CCO)CCSc1ccc(Cl)cc1 | 47.2% |
| Fc1cc(CNCc2ccc3c(c2)CCO3)ccc1N1CCOCC1 | -10.05% |
| Cc1nc2c(c(NCC(c3cccnc3)N3CCOCC3)n1)CCNC2 (stereo not drawn) | -10.09% |
| O=C(NCc1cnc2n1CCN(CC1CCOCC1)C2)c1ccno1 | -14.52% |
| CN(C)CCOCC1CN(Cc2ccncc2)Cc2nnn(C)c21 (stereo not drawn) | 7.1% |
| Cc1noc(C)c1CCC(=O)N1CCCCC1CNS(C)(=O)=O (stereo not drawn) | -3.46% |
| Cc1csc(N2CCN(C(=O)CCc3nccs3)CC2)n1 | -18.67% |
| Cn1cnc2c1CCN(Cc1cccc(C(=O)N3CCCCC3)c1)C2 | 5.91% |
| Cc1cccc(C)c1OCCC(=O)N1CCC(c2nncn2C)CC1 | -1.56% |

| Compound | INHIBITION |
| --- | --- |
| O=C(c1ccco1)N1CCC2(CCC(=O)N2Cc2cccc(F)c2)CC1 | 33.16% |
| CCc1nnc(C(C)N2CCN(CCC(=O)NC3CC3)CC2)o1 (stereo not drawn) | 35.61% |
| Cn1cnc2c1CCN(CCCOc1ccc(S(C)(=O)=O)cc1)C2 | 72.05% |
| Cc1ccc(C(CNCc2ccncc2)N2CCOCC2)s1 (stereo not drawn) | -27.89% |
| Cc1n[nH]cc1CNC1CCN(c2cccc(C(F)(F)F)c2)CC1 | 78.72% |
| CC(C)(C)C(=O)N1CCC(n2cc(C3(O)CCCC3)nn2)CC1 | -21.47% |
| O=C(c1cc[nH]n1)N1CCC2(CC1)CC(Oc1cccnc1)CO2 (stereo not drawn) | -0.83% |
| Cc1cc(=O)[nH]c(-n2nc(C)c(CCC(=O)Nc3nc(C)cs3)c2C)n1 | -7.56% |
| Cc1nc(C)n(CC2CCCN(c3ncnc4ccsc34)C2)n1 (stereo not drawn) | -20.93% |
| Cn1cnc(S(=O)(=O)N2CCO[C@H]3[C@@H](OCC4CC4)CC[C@@H]32)c1 | -6.83% |
| Cc1nnc(C2Cc3ccccc3CN2Cc2ncc(Cl)n2C)o1 (stereo not drawn) | 27.59% |
| CCS(=O)(=O)NCCNC(=O)c1cnc(-c2ccccc2)nc1 | -22.82% |
| CCCS(=O)(=O)N1CCC2(CCC(=O)N(Cc3ccccc3)C2)CC1 | 57.91% |
| Cc1ccnc(NC(=O)c2[nH]nc(C(C)C)c2Br)c1 | 49.43% |
| O=C(CN1CCCC(c2ncc[nH]2)C1)NCC(F)(F)F (stereo not drawn) | 51.23% |
| CCN1CCN(C2CCN(Cc3cc(C)on3)CC2)C1=O | -14.11% |
| O=C(c1cc2c(s1)CCC2)N1CCN(c2cnccn2)CC1 | -32.45% |
| O=C(CCc1cccs1)Nc1ccnn1C1CCS(=O)(=O)C1 (stereo not drawn) | -28.15% |
| COc1ncc(CN(C)C2CCN(C(C)C)CC2)cn1 | 36.08% |
| O=C(NCCc1ccccc1)NCC(O)c1cccs1 (stereo not drawn) | 1.48% |
| Cc1cc(-c2nc(-c3cccc(CN4CCOCC4)c3)no2)no1 | 53.19% |
| CN(CC(=O)NC(Cc1ccsc1)c1cccnc1)Cc1cccnc1 (stereo not drawn) | -37.25% |
| CCSC1=Nc2c(cnn2-c2ccc(Cl)cc2)C2=NCCCN12 | 51.78% |
| Cn1cccc1C(=O)N1CCO[C@H]2[C@H](OCc3cccnc3)CC[C@@H]21 | 0.32% |
| CC(C)(C)C(=O)N1CCN(Cn2nccc2-c2cccnc2)CC1 | 53% |
